For assay [1], the target named is Lysosomal acid glucosylceramidase (Homo sapiens) (UniProt P04062). Description: Glucocerebrosidase-p2 (AID 348; in the data active = potency below about 10 µM; note: potency is the fitted concentration of half-maximal effect). The conditions noted are these: purified GBA, blue fluorogenic substrate, 40 min. The method in brief: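 Compounds titrated from 0.6 nM upwards against 0.2 nM enzyme in pH 5.9 citric acid/KH2PO4, taurocholate, tween-20; blue fluorogenic substrate 80 uM, 40 min room temperature, stopped and read Ex 365/Em 440 for AC50.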

Assay [2] concerns the target Glucocorticoid receptor (Homo sapiens) (UniProt P04150). Nature of the assay: GR-GFP Redistribution (AID 450;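 active = compounds whose dose series gives a full or clear partial fitted curve of increased nuclear translocation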; note: potency is the fitted concentration of half-maximal effect). The conditions noted are these: U2OS GR-GFP nuclear translocation, laser cytometry, 2 h.
For assay [3] the target is unchanged. Description: GR-EFC Redistribution (AID 451; calls by dose curve; note: potency is the fitted concentration of half-maximal effect). The conditions noted are these: CHO-K1 GR-EFC translocation, beta-gal luminescence, 2 h. The method in brief:
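CHO-K1 cells expressing nuclear EA and GR-ED fragments of b-gal; compounds titrated up to 46 uM final, 2 h at 37 C. GR nuclear translocation read as complemented b-gal luminescence after 1 h RT detection.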

Assay [4] addresses Mitogen-activated protein kinase 10 (Mus musculus) (UniProt Q61831). Description: JNK3 AlphaScreen Assay (AID 530; active = well fitted curve in either direction with a large enough effect, not every such curve was filed as active;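 note: kinase came from lysate of stimulated human HepG2 cells; signal reports phosphorylation of biotinylated GST-cJun 1-79 at Ser73 with 10 µM ATP; % is set by controls: 0 for no effect and ±100 for the full control effect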). The conditions noted are these: JNK3 lysate, c-Jun phosphorylation; series mostly up to 57.1 µM. In a few lines: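 Pre-activated (IL-1β/TNFα) JNK3 in HepG2 lysates phosphorylates biotin-GST-cJun(1-79), 10 uM ATP; anti-phospho-cJun(Ser73) AlphaScreen read at room temperature, pH 7.6 Tris buffer. Compounds pre-incubated 15 min as titrations.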

Assay [5] has as its target 3',5'-cyclic-AMP phosphodiesterase 4B (Homo sapiens) (UniProt Q07343). Nature of the assay: qHTS Assay for Inhibitors of PDE-IV (AID 607; active = well fitted activation curve with a large enough effect in the main read-out, with a control signal flat, not every such curve was filed as active; note: % of control where 0% means no effect). The settings on record: HEK293 ACTOne CNG channel cells, membrane potential fluorescence; series mostly up to 22.9 µM. In a few lines:
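The readout is membrane depolarisation from a cAMP-sensing CNG channel, detected with a potential dye at ex 535/em 590. Cells were HEK293-derived (endogenous PDE-IV) at 1000 cells/well, titrated up to 22.9 uM final.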

The target in assay [6] is Cytochrome P450 3A4 (Homo sapiens) (UniProt P08684). Description: qHTS Assay for Activators of Cytochrome P450 3A4 (AID 885). Note: nearly all actives have a fitted effect of over 65% in size. The settings on record: recombinant CYP3A4, Luciferin-PPXE luminescence, 60 min; series mostly up to 57.1 µM. The method in brief: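 Steps: enzyme/substrate mix dispensed; compound added, 10 min RT; NADPH regeneration solution added, 60 min RT; luciferin detection buffer stops reaction; 20 min later luminescence measured.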

Assay [7] addresses Dual specificity protein kinase CLK4 (Homo sapiens) (UniProt Q9HAZ1). Nature of the assay: qHTS Assay for Inhibitors of CDC-like Kinase 4 (Kinase-Glo Assay) (AID 1770). Note: nearly all actives have a fitted effect of over 65% in size. Note: potency is the fitted concentration of half-maximal effect. The conditions noted are these: recombinant Clk4, Kinase-Glo ATP depletion luminescence; series mostly up to 66.7 µM. In a few lines: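 Readout: Kinase-Glo luminescence from ATP left after a 4.5 h room-temperature reaction of 25 nM Clk4 with 100 uM RS peptide and 1 uM ATP (final). Buffer: 25 mM Tris pH 7.5, 10 mM MgCl2.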

The target is the same in assay [8]. Nature of the assay: qHTS Assay for Inhibitors of CDC-like Kinase 4 (ADP-Glo Assay) (AID 1771). Note: nearly all actives have a fitted effect of over 70% in size. Note: potency is the fitted concentration of half-maximal effect. The settings on record: recombinant CLK4, ADP-Glo luminescence; series mostly up to 80 µM. The method in brief: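 25 nM Clk4 with 100 uM RS repeat peptide and 1 uM ATP (final) in buffer with 2 mM MgCl2, 0.5 mM EGTA, 2.5 mM DTT, 0.01% Triton X-100; 1 h at room temperature; ADP-Glo luminescence for ADP formed.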

Assay [9] has the same target. Description: qHTS Assay for Inhibitors of CDC-like Kinase 4 (ADP-FP Assay) (AID 1795). Note: nearly all actives have a fitted effect of over 60% in size. Note: potency is the fitted concentration of half-maximal effect. The conditions noted are these: Transcreener ADP fluorescence polarization; series mostly up to 50 µM. The method in brief: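 FP readout: Orange Transcreener ADP2 tracer (4 nM) plus ADP antibody, read after 30 min at room temperature. Kinase step: 6.25 nM Clk4, 100 uM RS peptide, 1 uM ATP, pH 7.5, 1 h.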

The target in assay [10] is Ubiquitin carboxyl-terminal hydrolase 1 (Homo sapiens) (UniProt O94782). Nature of the assay: Inhibitors of USP1/UAF1: Pilot qHTS (AID 504865).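 Note: rhodamine fluorescence freed from ubiquitin-rhodamine substrate followed over time; top concentration of the series differs between compounds; % is set by controls: 0 for no effect and ±100 for the full control effect; nearly all actives have a fitted effect of over 35% in size.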 The conditions noted are these: purified USP1/UAF1, Ub-rhodamine cleavage fluorescence; series mostly up to 54.9 µM. The method in brief:
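1nM USP1/UAF1 + cpd, 15 min RT; start w/ Ub-Rho 150nM final; kinetic FL 480/540 nm, 6 reads q60 s. Buffer 50mM HEPES pH 7.8, 0.5mM EDTA, 1mM TCEP, 0.01% Tween-20, 0.1 mg/ml BSA.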

A short description of assay [11]: Primary qHTS for small molecule stabilizers of the endoplasmic reticulum resident proteome: Secreted ER Calcium Modulated Protein (SERCaMP) assay (AID 1508630). Note: % is set by controls: 0 for no effect and ±100 for the full control effect. The settings on record: SH-SY5Y GLuc-SERCaMP (Gaussia luciferase released on ER calcium loss) secretion, thapsigargin, luminescence; series mostly up to 38.4 µM. In a few lines: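 GLuc-SERCaMP-expressing SH-SY5Y cells, pretreated 16 h with compound, are challenged with thapsigargin to empty ER calcium stores; after 4 h, coelenterazine is added directly to the medium and luminescence is imaged.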

Assay [12] has as its target Cytochrome P450 1A2 (Homo sapiens) (UniProt P05177). Description: p450-cyp1a2 (AID 410; calls by dose curve; note: potency is the fitted concentration of half-maximal effect). The settings on record: recombinant CYP1A2, luciferin-ME demethylation, luminescence; series mostly up to 57 µM. In a few lines: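 20nM CYP1A2 with 100uM Luciferin-ME (at Km) in 100mM KPO4; compound preincubated 10 min, NADPH regeneration added, 60 min at room temperature. Luciferin quantified by luminescence after detection reagent; normalized to 57 uM furafylline.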

Assay [13] can be described thus: NFAT Signaling Pathway (AID 444; active = well fitted curve in either direction with a large enough effect, not every such curve was filed as active;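 note: carbachol stimulus at about its EC50 of 1 µM final; % is set by controls: 0 for no effect and ±100 for the full control effect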). The settings on record: Jurkat NFAT-bla M1, carbachol, beta-lactamase ratio, 5 h; at 7.69 µM (top of the series) unless noted. In a few lines:
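Jurkat cells with NFAT-driven β-lactamase reporter and co-expressed M1 receptor, stimulated with carbachol (final 1 uM, ~EC50), compound titration, 5 h at 37 °C. CCF4 loaded 1 h at RT; 460/530 nm ratio gave %activity and AC50.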

Assay [14] concerns the target Cytochrome P450 2C9 (Homo sapiens) (UniProt P11712). Description: qHTS Assay for Inhibitors and Substrates of Cytochrome P450 2C9 (AID 883). Note: potency is the fitted concentration of half-maximal effect; nearly all actives have a fitted effect of over 60% in size. The settings on record: recombinant CYP2C9, luciferin-H luminescence, 60 min; series mostly up to 57.1 µM. The method in brief:
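Signal: luciferase luminescence reporting luciferin produced by CYP2C9. Conditions: 10nM enzyme, Luciferin-H 100uM at KM, 25mM KPO4, 37C, 60 min NADPH-driven reaction. Reference: 57uM sulphaphenazole as 100% inhibition.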

Assay [15] has as its target Cytochrome P450 3A4 (Homo sapiens) (UniProt P08684). Nature of the assay: qHTS Assay for Inhibitors and Substrates of Cytochrome P450 3A4 (AID 884). Note: potency is the fitted concentration of half-maximal effect; nearly all actives have a fitted effect of over 50% in size. The conditions noted are these: recombinant CYP3A4, Luciferin-PPXE luminescence; series mostly up to 57.1 µM. In a few lines: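 20 nM human CYP3A4 with 25 uM Luciferin-PPXE (at KM) in 200 mM KPO4, preincubated 10 min with compound; NADPH regeneration started a 60 min RT reaction. Luciferin detected by luminescence, normalized to 57 uM ketoconazole as full inhibition.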

A short description of assay [16]: qHTS Assay for Identification of Small Molecule Agonists for Hypoxia Response Element Signaling Pathway (AID 914; active = well fitted activation curve with a large enough effect in the signal ratio, with a control signal flat, not every such curve was filed as active; the % refers to the signal ratio; note: potency is the fitted concentration of half-maximal effect). The settings on record: ME-180 HRE-bla reporter, beta-lactamase ratio, CoCl2, 17 h; activation: hits give high values. The method in brief: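 ME-180 cells carrying an HRE-driven beta-lactamase reporter were treated with compounds in a titration series plus an EC50 level of CoCl2 for 17 h at 37 degrees Celsius; CCF4 readout as the 460nm/530nm ratio gave AC50 values.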

A short description of assay [17]: Stat Signaling Pathway (AID 446; active = well fitted curve in either direction with a large enough effect, not every such curve was filed as active;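 note: ME-180 cervical cancer cells given 40 pM IL-6 alongside compound; SIE-controlled beta-lactamase reporter measured as 460/530 nm FRET emission ratio; % is set by controls: 0 for no effect and ±100 for the full control effect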). The conditions noted are these: ME-180 SIE beta-lactamase reporter, IL-6 stimulated, 5 h; at 7.69 µM (top of the series) unless noted. The method in brief:
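Screening format detects activators and inhibitors alike: ME-180 SIE-bla cells stimulated at 40 pM IL-6 for 5 hrs with compound, then dual-emission beta-lactamase read at 405 nm excitation.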

Unmarked numbers belong to inactive results. Results filed as inconclusive are left out. The source made the active and inactive calls. Unless noted, calls come from the whole dose curve; as a rule, active = well fitted curve in the direction sought with a large enough effect; inconclusive = small, poorly fitted or top-dose-only effect, or another doubt; inactive = no such curve, though single readings can be large; an effect the other way counts as inactive or inconclusive.

Lysosomal acid glucosylceramidase (Homo sapiens), sequence (P04062 whole entry, looked up): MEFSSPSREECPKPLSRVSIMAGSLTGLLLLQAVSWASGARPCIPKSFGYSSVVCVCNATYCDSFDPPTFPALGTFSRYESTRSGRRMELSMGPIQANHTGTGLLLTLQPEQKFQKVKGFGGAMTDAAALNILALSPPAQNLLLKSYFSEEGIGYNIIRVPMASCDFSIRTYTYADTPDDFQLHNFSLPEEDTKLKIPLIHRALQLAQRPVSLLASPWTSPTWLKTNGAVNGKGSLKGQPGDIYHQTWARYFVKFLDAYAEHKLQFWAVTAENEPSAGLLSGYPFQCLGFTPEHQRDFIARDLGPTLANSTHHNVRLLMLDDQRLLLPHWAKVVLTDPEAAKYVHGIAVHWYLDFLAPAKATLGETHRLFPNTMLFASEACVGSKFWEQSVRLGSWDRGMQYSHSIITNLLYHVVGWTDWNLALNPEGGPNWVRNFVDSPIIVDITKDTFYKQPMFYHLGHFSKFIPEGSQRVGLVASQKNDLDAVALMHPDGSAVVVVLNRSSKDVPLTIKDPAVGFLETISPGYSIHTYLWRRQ
Ubiquitin carboxyl-terminal hydrolase 1 (Homo sapiens), sequence (O94782 whole entry, looked up): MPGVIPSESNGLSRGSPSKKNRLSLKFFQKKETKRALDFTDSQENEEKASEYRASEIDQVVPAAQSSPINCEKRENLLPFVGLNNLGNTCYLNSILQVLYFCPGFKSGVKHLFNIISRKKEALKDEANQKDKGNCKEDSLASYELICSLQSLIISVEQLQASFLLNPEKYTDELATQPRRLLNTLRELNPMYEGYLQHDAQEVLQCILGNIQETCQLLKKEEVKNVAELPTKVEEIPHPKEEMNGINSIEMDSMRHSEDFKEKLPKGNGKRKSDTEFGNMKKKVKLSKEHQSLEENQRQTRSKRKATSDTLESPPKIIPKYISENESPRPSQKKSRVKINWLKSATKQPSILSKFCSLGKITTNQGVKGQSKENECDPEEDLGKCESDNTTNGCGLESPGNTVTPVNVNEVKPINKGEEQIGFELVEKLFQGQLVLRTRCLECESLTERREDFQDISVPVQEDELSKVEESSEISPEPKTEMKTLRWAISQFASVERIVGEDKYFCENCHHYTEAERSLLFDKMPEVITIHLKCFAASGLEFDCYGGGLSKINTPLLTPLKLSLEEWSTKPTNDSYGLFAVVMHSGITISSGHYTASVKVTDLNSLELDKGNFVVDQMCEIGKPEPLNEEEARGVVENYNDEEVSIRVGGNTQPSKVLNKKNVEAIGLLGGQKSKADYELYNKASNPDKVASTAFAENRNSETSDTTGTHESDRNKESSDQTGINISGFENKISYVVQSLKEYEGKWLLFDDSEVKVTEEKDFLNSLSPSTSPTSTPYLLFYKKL
3',5'-cyclic-AMP phosphodiesterase 4B (Homo sapiens), sequence (Q07343 whole entry, looked up): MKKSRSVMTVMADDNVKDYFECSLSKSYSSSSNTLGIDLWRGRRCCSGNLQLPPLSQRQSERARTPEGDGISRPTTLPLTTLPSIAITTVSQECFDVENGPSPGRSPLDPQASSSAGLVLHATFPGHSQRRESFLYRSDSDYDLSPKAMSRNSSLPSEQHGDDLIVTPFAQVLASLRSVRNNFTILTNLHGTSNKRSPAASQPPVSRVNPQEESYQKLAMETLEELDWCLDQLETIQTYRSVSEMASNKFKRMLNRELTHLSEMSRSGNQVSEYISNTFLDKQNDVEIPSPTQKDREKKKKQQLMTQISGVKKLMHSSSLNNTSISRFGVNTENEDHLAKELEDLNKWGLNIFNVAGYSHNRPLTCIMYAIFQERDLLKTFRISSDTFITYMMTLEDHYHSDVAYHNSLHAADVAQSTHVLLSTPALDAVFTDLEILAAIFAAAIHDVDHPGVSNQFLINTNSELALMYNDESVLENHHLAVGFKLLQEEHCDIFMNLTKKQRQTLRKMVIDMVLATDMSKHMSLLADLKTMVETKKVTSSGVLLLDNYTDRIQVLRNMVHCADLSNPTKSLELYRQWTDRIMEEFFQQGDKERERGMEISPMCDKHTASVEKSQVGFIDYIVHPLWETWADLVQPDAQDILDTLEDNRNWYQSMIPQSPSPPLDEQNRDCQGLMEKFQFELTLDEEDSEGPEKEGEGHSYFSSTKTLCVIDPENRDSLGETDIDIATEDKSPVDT
Cytochrome P450 3A4 (Homo sapiens), sequence (P08684 whole entry, looked up): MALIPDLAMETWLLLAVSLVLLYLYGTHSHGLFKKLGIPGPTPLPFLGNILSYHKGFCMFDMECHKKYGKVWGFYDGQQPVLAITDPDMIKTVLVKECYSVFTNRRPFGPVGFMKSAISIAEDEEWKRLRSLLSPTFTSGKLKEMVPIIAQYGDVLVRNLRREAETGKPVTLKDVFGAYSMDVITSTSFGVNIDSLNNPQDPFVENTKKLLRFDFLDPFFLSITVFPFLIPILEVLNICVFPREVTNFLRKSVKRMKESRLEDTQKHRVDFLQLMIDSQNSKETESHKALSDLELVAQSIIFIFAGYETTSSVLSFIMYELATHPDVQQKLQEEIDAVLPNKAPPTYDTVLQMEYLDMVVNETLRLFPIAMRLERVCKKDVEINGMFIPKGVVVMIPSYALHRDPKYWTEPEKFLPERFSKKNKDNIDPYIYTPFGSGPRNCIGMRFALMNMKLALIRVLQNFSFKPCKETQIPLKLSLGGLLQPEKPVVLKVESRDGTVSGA
Cytochrome P450 1A2 (Homo sapiens), sequence (P05177 whole entry, looked up): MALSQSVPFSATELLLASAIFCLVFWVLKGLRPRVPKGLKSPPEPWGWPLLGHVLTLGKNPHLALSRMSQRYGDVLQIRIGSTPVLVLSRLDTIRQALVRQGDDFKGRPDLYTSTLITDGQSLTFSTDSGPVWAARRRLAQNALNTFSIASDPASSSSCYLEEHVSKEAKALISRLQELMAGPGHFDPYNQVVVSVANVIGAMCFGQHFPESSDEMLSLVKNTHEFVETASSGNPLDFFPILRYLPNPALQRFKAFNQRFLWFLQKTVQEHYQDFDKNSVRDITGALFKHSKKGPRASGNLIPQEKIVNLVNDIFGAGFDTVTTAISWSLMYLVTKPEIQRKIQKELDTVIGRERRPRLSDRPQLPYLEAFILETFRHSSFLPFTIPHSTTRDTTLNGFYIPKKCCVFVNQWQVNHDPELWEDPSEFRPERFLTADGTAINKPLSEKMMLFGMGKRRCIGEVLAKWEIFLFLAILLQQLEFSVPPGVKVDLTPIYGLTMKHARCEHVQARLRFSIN
Dual specificity protein kinase CLK4 (Homo sapiens), sequence (Q9HAZ1 whole entry, looked up): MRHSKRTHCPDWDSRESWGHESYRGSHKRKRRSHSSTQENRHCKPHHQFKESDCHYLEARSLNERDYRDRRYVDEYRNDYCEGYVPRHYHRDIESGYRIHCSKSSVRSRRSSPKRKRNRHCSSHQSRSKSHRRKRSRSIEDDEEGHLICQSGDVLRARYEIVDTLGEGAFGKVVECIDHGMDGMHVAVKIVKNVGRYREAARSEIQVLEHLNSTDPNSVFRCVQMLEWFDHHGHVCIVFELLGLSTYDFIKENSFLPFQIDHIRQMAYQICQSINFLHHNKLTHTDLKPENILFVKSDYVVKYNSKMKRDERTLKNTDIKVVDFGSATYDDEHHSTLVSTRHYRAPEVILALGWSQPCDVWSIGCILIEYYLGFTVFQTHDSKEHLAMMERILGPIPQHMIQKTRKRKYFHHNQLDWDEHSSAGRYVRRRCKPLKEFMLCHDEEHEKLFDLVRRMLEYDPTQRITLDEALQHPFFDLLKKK
Glucocorticoid receptor (Homo sapiens), sequence (P04150 whole entry, looked up): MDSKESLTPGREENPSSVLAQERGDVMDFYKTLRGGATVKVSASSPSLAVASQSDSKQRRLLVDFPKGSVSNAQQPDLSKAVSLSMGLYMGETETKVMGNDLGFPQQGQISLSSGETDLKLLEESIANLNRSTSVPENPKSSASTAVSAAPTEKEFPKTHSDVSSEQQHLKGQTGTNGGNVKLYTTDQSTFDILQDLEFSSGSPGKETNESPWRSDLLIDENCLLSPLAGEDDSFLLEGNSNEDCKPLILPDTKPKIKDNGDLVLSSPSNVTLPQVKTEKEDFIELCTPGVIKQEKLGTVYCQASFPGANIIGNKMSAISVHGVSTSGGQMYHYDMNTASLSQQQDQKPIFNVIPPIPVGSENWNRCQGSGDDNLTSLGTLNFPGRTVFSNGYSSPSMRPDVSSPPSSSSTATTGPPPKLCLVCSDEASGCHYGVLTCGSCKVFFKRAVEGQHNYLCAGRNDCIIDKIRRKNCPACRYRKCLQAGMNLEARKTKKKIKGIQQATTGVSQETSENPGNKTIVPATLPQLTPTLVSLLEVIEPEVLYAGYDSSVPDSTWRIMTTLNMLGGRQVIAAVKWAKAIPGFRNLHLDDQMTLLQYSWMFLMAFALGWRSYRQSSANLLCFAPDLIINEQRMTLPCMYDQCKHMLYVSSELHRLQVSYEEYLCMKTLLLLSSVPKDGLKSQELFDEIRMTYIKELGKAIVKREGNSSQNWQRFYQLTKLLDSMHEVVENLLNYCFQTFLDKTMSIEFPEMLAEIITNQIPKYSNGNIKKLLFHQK
Cytochrome P450 2C9 (Homo sapiens), sequence (P11712 whole entry, looked up): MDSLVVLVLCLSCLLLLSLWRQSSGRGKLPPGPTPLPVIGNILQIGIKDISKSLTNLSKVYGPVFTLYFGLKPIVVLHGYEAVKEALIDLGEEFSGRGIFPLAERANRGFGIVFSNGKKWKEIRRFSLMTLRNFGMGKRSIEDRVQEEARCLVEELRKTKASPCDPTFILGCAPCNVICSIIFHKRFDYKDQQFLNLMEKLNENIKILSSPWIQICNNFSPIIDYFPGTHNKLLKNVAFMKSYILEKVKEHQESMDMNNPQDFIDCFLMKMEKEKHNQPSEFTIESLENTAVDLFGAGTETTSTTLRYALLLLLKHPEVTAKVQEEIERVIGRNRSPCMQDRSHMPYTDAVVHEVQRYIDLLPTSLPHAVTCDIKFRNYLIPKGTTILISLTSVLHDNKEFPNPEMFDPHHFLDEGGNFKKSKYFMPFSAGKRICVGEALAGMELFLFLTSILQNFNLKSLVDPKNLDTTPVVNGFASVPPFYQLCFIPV

With `COc1ccc(-c2nc3cnc(OCc4ccccc4)nc3n(CCC#N)c2=O)cc1`, the Potency in assay [1] was over 11.4 µM; in assay [2] it was over 9.22 µM; in assay [3], over 46 µM. Besides, the Potency result in assay [4], in [5], in [6], in assay [7], in [8] and in [9] was “inactive” in each case. Also, the Potency entry in assay [10] was “inactive”. Besides, the outcome in assay [11] was inactive.
As to `COc1cccc(Cn2c(=O)c(-c3cccs3)nc3cnc(OC)nc32)c1`, the Potency in assay [1] is over 11.4 µM; in assay [12], 3.16 µM (active); in assay [2] it was over 9.22 µM; in assay [3], over 46 µM; in [14], 3.16 µM (active); in assay [15], 3.98 µM (active). Further, the activity change, negative = inhibition in assay [13] is 25.8%. The Potency result in assay [6], in assay [7], in assay [8], in assay [9] and in assay [10] was “inactive” in each case. The result in [11] was inactive.
`CCNc1ncc2nc(-c3ccc(F)cc3)c(=O)n(Cc3ccc(F)cc3)c2n1`: the Potency in assay [1] is over 11.4 µM; in [12], 20 µM (active); in assay [2], over 9.22 µM; in assay [3], over 46 µM; in [16], 1.58 µM (active). In assay [13], the activity change, negative = inhibition was 18.8%. Further, the Potency result in assay [4], in assay [5], in [7], in assay [8] and in assay [9] was “inactive” each time. Moreover, the result in assay [11] was inactive.
Take `COc1cccc(Nc2ncc3nc(-c4cc(F)cc(F)c4)c(=O)n(C[C@H]4CCCO4)c3n2)c1`: the Potency was over 11.4 µM in assay [1], over 9.22 µM in [2] and over 46 µM in assay [3]. Also, the activity, negative = inhibition in [17] was -10.3%. Also, the Potency result in [4], in assay [5], in [6], in [7], in [8] and in assay [9] was “inactive” in each case. In [10], the Potency entry is “inactive”. In addition, the result in assay [11] was inactive.
Regarding `O=c1c(-c2ccc(Cl)cc2)nc2cnc(N3CCNCC3)nc2n1-c1ccccc1`, the figures for the Potency in assay [1], in assay [2] and in [3] were over 11.4 µM, over 9.22 µM and over 46 µM, respectively. Also, the activity change, negative = inhibition in [13] was 153% [activator] (active). Besides, the Potency result in assay [5], in assay [6], in [7], in assay [8], in [9] and in assay [10] was “inactive” in each case. In addition, the outcome in assay [11] was inactive.
For the compound `CS(=O)(=O)Nc1cccc(-c2ccc3ncnc(N4CCOCC4)c3c2)c1`, the Potency in assay [1] was over 11.4 µM; in assay [12], 12.6 µM (active); in assay [2], over 46 µM; in [3], over 46 µM; in assay [15], 7.94 µM (active); in assay [7], 7.94 µM (active). Further, the Potency in assay [8] is 6.31 µM (active); in assay [9], 7.08 µM (active). Further, the activity, negative = inhibition in [17] was -11.8%. The Potency result in assay [4], in assay [6] and in [10] was “inactive” in each case. Besides, the result in [11] was inactive.
Regarding `O=c1c(-c2ccccc2)nc2cnc(N3CCOCC3)nc2n1Cc1ccc(F)cc1`, the Potency in assay [1] is over 11.4 µM; in assay [12], 20 µM (active); in assay [2], over 9.22 µM; in assay [3] it was over 46 µM. The Potency result in assay [4], in assay [7], in assay [8], in assay [9] and in assay [10] was “inactive” each time. For the same compound, the result in [11] was inactive.

Values taken from PubChem BioAssay (NCATS).
